Activity calls are given as the source filed them. The calls were made as follows: active = hit-call score of the fitted dose curve at least 0.9, where 1 is the maximum; inactive = score below 0.9.
Tests used:
[1] = read-out: C-C motif chemokine 2 (Homo sapiens) (UniProt P13500); test: BSK_KF3CT_MCP1: BioMAP Diversity Plus: KF3CT Assay for Monocyte Chemoattractant Protein 1 (MCP1/CCL2) Biomarker Activity (AID 2283073); conditions: primary human keratinocytes with fibroblasts; actives raise or lower the signal
Summary of the method: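 Biomarker MCP-1 is measured by ELISA in primary human keratinocytes co-cultured with foreskin fibroblasts, 24 h after chemical treatment; DMSO serves as the negative control and activity baseline.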

[2] = read-out: Matrix Metallopeptidase 9 (MMP9), MMP9 (gene 4318); test: BSK_KF3CT_MMP9: BioMAP Diversity Plus: KF3CT Assay for Matrix Metallopeptidase 9 (MMP9) Biomarker Activity (AID 2283074); conditions: primary human keratinocytes with fibroblasts; actives raise or lower the signal;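 as to AC50: MMP9 protein level quantified by ELISA in the co-culture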
Summary of the method: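 MMP-9 quantified by ELISA after 24 h chemical treatment of primary human skin keratinocyte/fibroblast co-cultures; gain or loss fitted against DMSO, with parallel SRB staining (0.1% SRB, 560 nm) for overt cytotoxicity.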

[3] = read-out: urokinase plasminogen activator (uPA), PLAU (gene 5328); test: BSK_KF3CT_uPA: BioMAP Diversity Plus: KF3CT Assay for urokinase plasminogen activator (uPA) Biomarker Activity (AID 2283075); conditions: primary human keratinocytes with fibroblasts; actives raise or lower the signal
Summary of the method: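 ELISA read-out of uPA 24 h after dosing human skin keratinocytes co-cultured with foreskin fibroblasts. Signal change fitted both ways relative to DMSO; sulforhodamine B on parallel cultures marks overt cytotoxicity.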

CD40, CD40 (gene 958) = test: BSK_LPS_CD40: BioMAP Diversity Plus: LPS Assay for CD40 Biomarker Activity (AID 2283076); conditions: primary human HUVEC with PBMC; actives raise or lower the signal
Summary of the method: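 Using a multiplexed primary human co-culture (umbilical vein endothelium plus PBMC), CD40 was read by ELISA 24 h after dosing, with cytotoxicity tracked by sulforhodamine B staining of parallel cultures and activity fitted bidirectionally versus DMSO.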

[4] = read-out: E-selectin (Homo sapiens) (UniProt P16581); test: BSK_LPS_Eselectin: BioMAP Diversity Plus: LPS Assay for Eselectin Biomarker Activity (AID 2283077); conditions: primary human HUVEC with PBMC; actives raise or lower the signal
Summary of the method: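 Dose chemical onto LPS-driven HUVEC/PBMC co-culture; after 24 h, run ELISA for E-selectin; fit up- and down-going responses relative to DMSO control.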

[5] = read-out: Interleukin-8 (IL8), CXCL8 (gene 3576); test: BSK_LPS_IL8: BioMAP Diversity Plus: LPS Assay for Interleukin-8 (IL8) Biomarker Activity (AID 2283078); conditions: primary human HUVEC with PBMC; actives raise or lower the signal
Summary of the method: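 In this LPS system, chemical-treated human umbilical vein endothelium/PBMC co-cultures were harvested at 24 h for IL-8 ELISA.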

[6] = BSK_LPS_SRB: Viability Assessment in the BioMAP Diversity Plus: LPS Assay (AID 2283079); conditions: primary human HUVEC with PBMC;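 also: total protein by sulforhodamine B absorbance as a cytotoxicity measure; measured one day after compound addition; fitted in both directions against DMSO so loss or gain of signal counts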
Summary of the method: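 Cytotoxicity endpoint in human endothelial–PBMC co-culture: 24 h exposure, then SRB (0.1%) staining, 560 nm read.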

[7] = read-out: Interleukin-1 alpha (IL1a), IL1A (gene 3552); test: BSK_LPS_IL1a: BioMAP Diversity Plus: LPS Assay for Interleukin-1 alpha (IL1a) Biomarker Activity (AID 2283080); conditions: primary human HUVEC with PBMC; actives raise or lower the signal
Summary of the method: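 Primary human HUVEC and PBMC co-culture stimulated with LPS is dosed and harvested at 24 h. Both increases and decreases in ELISA-measured IL-1a are scored relative to DMSO.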

[8] = read-out: Monocyte Chemoattractant Protein-1 (MCP1), CCL2 (gene 6347); test: BSK_LPS_MCP1: BioMAP Diversity Plus: LPS Assay for Monocyte Chemoattractant Protein-1 (MCP1) Biomarker Activity (AID 2283081); conditions: primary human HUVEC with PBMC; actives raise or lower the signal;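 as to AC50: secreted MCP-1 protein quantified by ELISA in culture supernatant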
Summary of the method: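 Values derive from bidirectional fitting against DMSO of ELISA-measured MCP-1 in a human primary endothelial and mononuclear cell co-culture, 24 h after chemical addition under LPS activation.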

[9] = BSK_LPS_PGE2: BioMAP Diversity Plus: LPS Assay for Prostaglandin E2 (PGE2) Biomarker Activity (AID 2283082); conditions: primary human HUVEC with PBMC; actives raise or lower the signal;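 as to AC50: secreted prostaglandin E2 measured by ELISA in LPS-stimulated co-culture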
Summary of the method: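 ELISA read-out of PGE2 from human umbilical vein endothelial cells co-cultured with peripheral blood mononuclear cells under LPS, 24 h post-dose. Gain or loss of signal scored relative to DMSO baseline.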

Measured: AC50

E-selectin (Homo sapiens), sequence (P16581 whole entry, looked up): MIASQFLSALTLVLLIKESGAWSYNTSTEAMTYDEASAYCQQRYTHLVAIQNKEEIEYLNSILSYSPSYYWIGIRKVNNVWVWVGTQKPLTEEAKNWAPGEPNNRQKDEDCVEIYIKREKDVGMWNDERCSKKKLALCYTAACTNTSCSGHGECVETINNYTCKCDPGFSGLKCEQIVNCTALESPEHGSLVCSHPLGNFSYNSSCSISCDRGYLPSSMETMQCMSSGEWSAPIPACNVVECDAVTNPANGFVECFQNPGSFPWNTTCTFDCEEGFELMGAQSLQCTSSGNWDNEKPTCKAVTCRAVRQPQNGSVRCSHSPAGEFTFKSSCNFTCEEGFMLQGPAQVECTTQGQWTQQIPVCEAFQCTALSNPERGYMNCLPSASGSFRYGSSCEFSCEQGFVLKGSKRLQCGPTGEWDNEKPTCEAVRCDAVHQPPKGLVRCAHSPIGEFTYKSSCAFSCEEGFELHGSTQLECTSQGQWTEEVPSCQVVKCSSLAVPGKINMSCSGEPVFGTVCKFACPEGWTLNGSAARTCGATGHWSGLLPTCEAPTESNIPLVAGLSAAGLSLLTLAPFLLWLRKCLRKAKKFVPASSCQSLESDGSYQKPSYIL

CCO[Si](CCCNC(N)=O)(OCC)OCC
inactive: all assays above

CN1C(=O)CC[C@H]1c1cccnc1
inactive: all assays above

O=C(OCCCCCCOC(=O)c1ccccc1)c1ccccc1
active: [9] 32.4 µM
inactive: all other assays above

CC(C)(c1cc(Br)c(O)c(Br)c1)c1cc(Br)c(O)c(Br)c1
active: [1] 4.16 µM | [2] 3.69 µM | [3] 3.65 µM | CD40, CD40 (gene 958) 24.1 µM | [4] 28.7 µM | [5] 30.3 µM | [6] 29.8 µM | [7] 29.9 µM | [8] 29.1 µM
inactive: [9]

CC(C)(C)c1csc(-c2cc3cc(OCc4ccccc4CC(=O)O)ccc3o2)n1
active: [1] 20 µM | [2] 13.7 µM | [3] 20.7 µM | CD40, CD40 (gene 958) 20.7 µM | [4] 30.9 µM | [6] 20.9 µM | [7] 20.5 µM | [8] 22.6 µM
inactive: [5] | [9]

CC[C@H](NC(=O)c1cc(F)ccc1NS(=O)(=O)c1cccc2cccnc12)c1ccccc1
active: [9] 8.72 µM
inactive: all other assays above

CCCCOC(=O)c1ccc(O)cc1
active: [9] 20 µM
inactive: all other assays above

CCCC(=O)OCCC(C)C
inactive: all assays above

Clc1ccccc1C(c1ccccc1)(c1ccccc1)n1ccnc1
active: [1] 7.25 µM | [2] 5.43 µM | [3] 9.72 µM | CD40, CD40 (gene 958) 14.7 µM | [4] 30.7 µM | [5] 30.9 µM | [6] 23.1 µM | [7] 30.5 µM | [8] 29.7 µM | [9] 5.45 µM

CN(C[C@@H](CC[N+]12CCC(C3CCCCC3)(CC1)CC2)c1ccc(Cl)c(Cl)c1)C(=O)c1cc(C(F)(F)F)cc(C(F)(F)F)c1
active: [1] 9.72 µM | [2] 7.39 µM | [3] 10.5 µM | CD40, CD40 (gene 958) 19.1 µM | [4] 26.4 µM | [5] 24.8 µM | [6] 24.6 µM | [7] 18.4 µM | [8] 23.4 µM
inactive: [9]

CC(C)(O)c1ccc(CNC(=O)c2cccnc2Oc2ccc3nonc3c2)cc1
inactive: all assays above

CN(C)C(=O)C1(N2CCCCC2)CCN(CC[C@@]2(c3ccc(Cl)c(Cl)c3)CN(C(=O)c3ccccc3)CCO2)CC1
active: [1] 35 µM | [2] 25.5 µM | [3] 32.1 µM | CD40, CD40 (gene 958) 16.8 µM | [4] 29.2 µM | [5] 25.7 µM | [6] 18.9 µM | [7] 18.9 µM | [8] 25.2 µM
inactive: [9]

CCN(Cc1cccnc1)C(=O)c1cccc(Cl)c1[C@]1(C)C(=O)N(Cc2ccc(OC)cc2OC)c2ccc(Cl)cc21
inactive: [1] | [3] | [9]
active: [2] 4.21 µM | CD40, CD40 (gene 958) 5.26 µM | [4] 10.8 µM | [5] 5.54 µM | [6] 6.69 µM | [7] 4.18 µM | [8] 8.28 µM

Cc1oc2c(NC(=O)c3c(Cl)cccc3Cl)cccc2c1C(C)(C)O
active: [4] 6.04 µM | [6] 26.5 µM | [9] 21.1 µM
inactive: all other assays above

CCCCCCCCCC(=O)O
inactive: all assays above

Cc1occc1C(=O)Nc1ccc(C(=O)N2CCC(F)(F)/C(=C\C(=O)N3CCC(N4CCCCC4)CC3)c3ccccc32)cc1
not listed: [6]
inactive: all other assays above

CC/C(=C(/CC)c1ccc(O)cc1)c1ccc(O)cc1
active: [1] 11.2 µM | [2] 12.3 µM | [3] 29.3 µM | CD40, CD40 (gene 958) 20 µM | [4] 30.3 µM | [5] 37 µM | [6] 25.4 µM | [7] 29.7 µM | [8] 33.9 µM | [9] 20 µM

CC(O)CC(C)(C)O (centres undefined)
inactive: all assays above

Cc1ncc(CO)c(CO)c1O
inactive: all assays above

Reference: PubChem BioAssay (EPA / NIEHS)
